# Source: PubChem BioAssay (Tox21)
# Several values for one entry are separate records, joined by “and”; a condition that tells them apart may be missing. Identical values can stand only once. Results filed as inconclusive are left out. Where a call stands in place of a potency, no number is given. More than one record can exist for a structure, and the calls need not agree. Activity calls are given as the source filed them. Unless noted, the call rests on the fitted dose curve.
# Tests used:
# [1] = Nuclear factor erythroid 2-related factor 2/antioxidant responsive element (Nrf2/ARE) small molecule agonists: qHTS cell viability counter screen in human keratinocytes (AID 1919968; active means well fitted curve in the direction sought with a large enough effect in the repeat runs; an effect the other way counts as inactive or inconclusive; further: nearly all actives have a fitted effect of over 55% in size; further: potency means the concentration at half of the fitted maximal effect)
# Outline: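 In human HaCaT keratinocytes stably expressing an ARE-driven luciferase, compound exposure lasted 23 h at 37 C under 5% CO2. Viable cells are quantified with a protease-based fluorogenic reagent (CellTiter-Fluor) read 1 h after addition.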
# [2] = Nuclear factor erythroid 2-related factor 2/antioxidant responsive element (Nrf2/ARE) small molecule agonists: luciferase reporter gene qHTS assay in human keratinocytes (AID 1919969); further: nearly all actives have a fitted effect of over 35% in size; further: potency means the concentration at half of the fitted maximal effect
# [3] = target: Gonadotropin-releasing hormone receptor (Homo sapiens) (UniProt P30968); assay: Human gonadotropin-releasing hormone receptor (GnRHR) small molecule agonists, calcium flux assay in GnRHR-HEK293 cells (AID 1920063); further: nearly all actives have a fitted effect of over 35% in size
# Outline: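 Intracellular calcium rise is the read-out: engineered human GnRHR HEK293 cells, dye-loaded, are exposed to DMSO-dissolved compounds and fluorescence at Ex/Em 480/540 is tracked for 3 min.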
# [4] = target: KiSS-1 receptor (Homo sapiens) (UniProt Q969F8); assay: Human kisspeptin (KISS1R) small molecule agonists, calcium flux assay in KISS1R-HEK293 cells (AID 1920064; active means well fitted curve in the direction sought with a large enough effect in the repeat runs; an effect the other way counts as inactive or inconclusive)
# Outline: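 Concentration-response testing used 15 concentrations in triplicate on human KISS1R-expressing HEK293 cells. Calcium-dependent fluorescence (Ex/Em 480/540) was followed kinetically for 3 min after compound transfer.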
# [5] = G protein-coupled receptor (GPCR) small molecule agonists, calcium flux assay: HEK293 wild type cell line counter screen (AID 1920065)
# Outline: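 Fluorescence intensity signals activation. After overnight (18 h) culture and a 1 h calcium dye load at 37 C, compounds are added by pin tool and the plate read at 480/540 nm for 3 min in 1 s steps.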
# [6] = p53 small molecule agonists, cell-based qHTS assay with human liver microsomes: qHTS cell viability counter screen (AID 1963579); further: nearly all actives have a fitted effect of over 45% in size; further: potency means the concentration at half of the fitted maximal effect
# Outline: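 Metabolic activation used human liver microsomes and NADPH, both 0.5 mg/mL final, over 16 hours at 37 C on p53RE-bla cells (4,000/well). Cytotoxicity measured by CellTiter-Glo luminescence, 30 min at room temperature.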
# [7] = p53 small molecule agonists, cell-based qHTS assay with rat liver microsomes: qHTS cell viability counter screen (AID 1963580); further: nearly all actives have a fitted effect of over 45% in size
# Outline: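 Luminescent ATP readout (CellTiter-Glo, 30 min at room temperature) reports viability of p53RE-bla HCT-116 cells after 16 h at 37 C with test compounds under metabolic activation by rat liver microsomes and NADPH at 0.5 mg/mL final each.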
# [8] = p53 small molecule agonists, cell-based qHTS assay: qHTS cell viability counter screen (AID 1963581); further: nearly all actives have a fitted effect of over 45% in size
# Outline: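 Luminescence from CellTiter-Glo, reflecting ATP content, serves as the cytotoxicity measure; it is taken after the 2 h reporter substrate step in HCT-116 p53RE-bla cells dosed for 16 h at 37 C.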
# [9] = p53 small molecule agonists, cell-based qHTS assay (AID 1963582; active means well fitted activation curve with a large enough effect in the signal ratio in the repeat runs, not every such curve was filed as active; the % refers to the signal ratio)
# Outline: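 After plating, p53RE-bla cells sat 5 h in the incubator; compounds or DMSO vehicle were pinned in; a 16 h incubation at 37 C followed; FRET substrate was added and, 2 h later at RT, fluorescence was measured.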
# [10] = target: 5-hydroxytryptamine receptor 2A (Homo sapiens) (UniProt P28223); assay: 5-hydroxytryptamine receptor 2A (HTR2A) small molecule antagonists, cell-based qHTS assay (AID 1963586); further: nearly all actives have a fitted effect of over 45% in size; further: potency means the concentration at half of the fitted maximal effect
# Outline: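 CHO cells stably expressing human HTR2A were plated for 18 h at 37 C, then loaded with calcium dye for 1 h. Compounds were preincubated 5 min at room temperature before DOI (4 nM solution) was added. Kinetic fluorescence was read for 3 min.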
# [11] = target: 5-hydroxytryptamine receptor 2A (Homo sapiens) (UniProt P28223); assay: 5-hydroxytryptamine receptor 2A (HTR2A) small molecule agonists, cell-based qHTS assay (AID 1963587); further: nearly all actives have a fitted effect of over 30% in size
# Outline: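 HTR2A-CHO cells, plated 18 h at 37 C/5% CO2, dye-loaded 1 h at 37 C; compounds in DMSO added by pin tool (agonist mode). Intracellular calcium flux read as kinetic fluorescence on FDSS over 2 min at 1 s intervals.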
# [12] = target: Muscarinic acetylcholine receptor M1 (Homo sapiens) (UniProt P11229); assay: Cholinergic receptor muscarinic 1 (CHRM1) small molecule antagonists, cell-based qHTS assay (AID 1963588); further: nearly all actives have a fitted effect of over 40% in size
# Outline: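 Compounds were tested at 15 concentrations in three independent runs. Dye-loaded CHRM1-CHO cells were exposed 5 min at room temperature before stimulation by acetylcholine added at 50nM. Intracellular calcium was read kinetically on FDSS for 3 min.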
# [13] = target: Muscarinic acetylcholine receptor M1 (Homo sapiens) (UniProt P11229); assay: Cholinergic receptor muscarinic 1 (CHRM1) small molecule agonists, cell-based qHTS assay (AID 1963589); further: nearly all actives have a fitted effect of over 35% in size
# Outline: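 Fluorescent calcium dye reports M1 activation in stably transfected CHO cells. Compounds, 15 concentrations, added after 1 h dye loading at 37 C; kinetic reading at 1 sec intervals.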
# [14] = cAMP Responsive Elements (CRE) small molecule agonists, cell-based qHTS assay (AID 1963590)
# Outline: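 Compound exposure lasted 3 h at 37 C/5% CO2 in CRE-bla HEK 293T cells grown in assay medium with 10% dialyzed FBS and 25 mM HEPES. Reporter signal came from LiveBLAzer B/G FRET substrate, 2 h, room temperature.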
# [15] = cAMP Responsive Elements (CRE) small molecule antagonists, cell-based qHTS assay (AID 1963591; active means well fitted inhibition curve with a large enough effect in the signal ratio in the repeat runs, not every such curve was filed as active; the % refers to the signal ratio)
# Outline: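 Stimulation used NKH477 at a final 0.25 uM for 3 h in compound-treated CRE-bla HEK293T cells, seeded 18 h beforehand. Reporter activity was measured with LiveBLAzer B/G FRET substrate after 2 h at room temperature.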
# [16] = target: Beta-2 adrenergic receptor (Homo sapiens) (UniProt P07550); assay: Adrenergic beta2 receptor (ADRB2) small molecule antagonists, cell-based qHTS assay (AID 1963592); further: series mostly up to about 92 µM; nearly all actives have a fitted effect of over 50% in size
# Outline: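 Assay format: CHO-ADRB2 cells, 18-20hr seeding at 37C/5% CO2, then compound plus 1nM isoproterenol agonist mix for 0.5hr RT. Homogeneous time-resolved fluorescence cAMP detection after 1hr, expressed as 665/615 nm ratio.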
# [17] = target: Beta-2 adrenergic receptor (Homo sapiens) (UniProt P07550); assay: Adrenergic beta2 receptor (ADRB2) small molecule agonists, cell-based qHTS assay (AID 1963593);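 further: CHO cells stably overexpressing human ADRB2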
# Outline: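 CHO cells stably over-expressing ADRB2 were plated overnight at 37C, then dosed with compounds plus a stimulation mix containing 100uM IBMX and 25uM Ro-20-1724 for 0.5hr at room temperature. cAMP was measured by HTRF competition, 1hr.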
# [18] = target: D(2) dopamine receptor (Homo sapiens) (UniProt P14416); assay: Dopamine D2 receptor (DRD2) small molecule agonists, cell-based qHTS assay (AID 1963594); further: nearly all actives have a fitted effect of over 35% in size
# Outline: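 HEK293 cells stably expressing DRD2 were cultured 24 h at 37 C, then given Ro20-1724 (0.1 mM final) and compounds for 10 min at room temperature. NKH477 (200nM) was then added for 30 min. cAMP was read by HTRF.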
# [19] = target: D(2) dopamine receptor (Homo sapiens) (UniProt P14416); assay: Dopamine D2 receptor (DRD2) small molecule antagonists, cell-based qHTS assay (AID 1963595; active means well fitted inhibition curve with a large enough effect in the signal ratio in the repeat runs, with a control signal flat; the % refers to the signal ratio)
# Outline: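 In this cell-based antagonist screen, compounds act for 10 min at room temperature before a 30 min challenge with 12 nM quinpirole and 200 nM NKH477. cAMP is quantified by HTRF competition in DRD2-HEK293 cells containing 0.1 mM Ro20-1724.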
# [20] = p53 small molecule agonists, cell-based qHTS assay with rat liver microsomes (AID 1963578)
# Outline: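 Metabolic activation by rat liver microsomes and NADPH, each 0.5 mg/mL final, added right after compounds to p53RE-bla reporter cells (4,000/well, plated 5 h earlier). 16 h at 37 C, then LiveBLAzer substrate for 2 h at room temperature in the dark; fluorescence read-out.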
# Chain of 5-hydroxytryptamine receptor 2A (Homo sapiens) (P28223 whole entry, looked up): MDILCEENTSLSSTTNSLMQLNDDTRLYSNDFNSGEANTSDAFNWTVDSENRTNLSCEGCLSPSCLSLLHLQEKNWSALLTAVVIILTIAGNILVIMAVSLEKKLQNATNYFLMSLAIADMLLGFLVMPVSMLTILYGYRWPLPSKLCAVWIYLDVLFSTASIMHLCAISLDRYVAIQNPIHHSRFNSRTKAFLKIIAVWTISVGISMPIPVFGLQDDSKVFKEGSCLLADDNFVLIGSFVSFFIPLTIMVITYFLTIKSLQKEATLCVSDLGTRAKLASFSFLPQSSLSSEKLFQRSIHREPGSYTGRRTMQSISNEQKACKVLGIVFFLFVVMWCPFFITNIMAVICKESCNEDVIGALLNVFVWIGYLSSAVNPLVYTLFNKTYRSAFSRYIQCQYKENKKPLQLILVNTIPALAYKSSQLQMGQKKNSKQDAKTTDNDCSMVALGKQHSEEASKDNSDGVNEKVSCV
# Chain of Muscarinic acetylcholine receptor M1 (Homo sapiens) (P11229 whole entry, looked up): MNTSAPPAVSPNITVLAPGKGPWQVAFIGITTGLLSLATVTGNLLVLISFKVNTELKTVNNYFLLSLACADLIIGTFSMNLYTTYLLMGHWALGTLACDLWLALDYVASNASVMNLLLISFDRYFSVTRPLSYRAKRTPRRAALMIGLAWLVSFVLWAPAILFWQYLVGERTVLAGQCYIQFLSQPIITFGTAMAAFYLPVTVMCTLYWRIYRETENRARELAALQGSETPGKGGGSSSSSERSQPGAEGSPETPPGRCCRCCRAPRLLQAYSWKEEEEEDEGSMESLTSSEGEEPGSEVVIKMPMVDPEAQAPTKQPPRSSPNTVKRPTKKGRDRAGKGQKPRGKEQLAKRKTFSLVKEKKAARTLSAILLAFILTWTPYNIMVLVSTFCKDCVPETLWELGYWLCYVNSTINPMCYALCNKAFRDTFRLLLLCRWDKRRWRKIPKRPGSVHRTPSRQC
# Chain of KiSS-1 receptor (Homo sapiens) (Q969F8 whole entry, looked up): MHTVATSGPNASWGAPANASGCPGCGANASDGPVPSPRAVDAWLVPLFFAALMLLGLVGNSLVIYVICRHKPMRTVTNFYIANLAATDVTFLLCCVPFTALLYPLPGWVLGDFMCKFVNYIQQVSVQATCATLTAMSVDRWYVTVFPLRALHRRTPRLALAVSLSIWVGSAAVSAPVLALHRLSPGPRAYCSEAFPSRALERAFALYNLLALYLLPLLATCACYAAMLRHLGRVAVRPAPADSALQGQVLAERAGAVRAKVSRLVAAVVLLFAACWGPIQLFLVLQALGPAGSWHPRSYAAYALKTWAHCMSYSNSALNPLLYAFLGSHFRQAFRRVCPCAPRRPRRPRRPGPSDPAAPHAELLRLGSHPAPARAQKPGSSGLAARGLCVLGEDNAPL
# Chain of D(2) dopamine receptor (Homo sapiens) (P14416 whole entry, looked up): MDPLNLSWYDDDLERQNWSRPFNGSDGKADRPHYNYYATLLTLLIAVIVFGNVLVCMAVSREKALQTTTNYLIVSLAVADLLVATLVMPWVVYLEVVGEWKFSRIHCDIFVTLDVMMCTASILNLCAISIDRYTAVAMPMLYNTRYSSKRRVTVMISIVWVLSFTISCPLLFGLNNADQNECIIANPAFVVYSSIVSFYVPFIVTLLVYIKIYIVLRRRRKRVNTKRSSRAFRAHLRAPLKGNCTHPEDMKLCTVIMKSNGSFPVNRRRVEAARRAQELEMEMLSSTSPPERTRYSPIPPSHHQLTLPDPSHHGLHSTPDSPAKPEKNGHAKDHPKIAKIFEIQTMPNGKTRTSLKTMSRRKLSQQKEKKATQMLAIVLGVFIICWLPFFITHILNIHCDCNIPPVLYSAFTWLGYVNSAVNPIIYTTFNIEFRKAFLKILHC
# Chain of Beta-2 adrenergic receptor (Homo sapiens) (P07550 whole entry, looked up): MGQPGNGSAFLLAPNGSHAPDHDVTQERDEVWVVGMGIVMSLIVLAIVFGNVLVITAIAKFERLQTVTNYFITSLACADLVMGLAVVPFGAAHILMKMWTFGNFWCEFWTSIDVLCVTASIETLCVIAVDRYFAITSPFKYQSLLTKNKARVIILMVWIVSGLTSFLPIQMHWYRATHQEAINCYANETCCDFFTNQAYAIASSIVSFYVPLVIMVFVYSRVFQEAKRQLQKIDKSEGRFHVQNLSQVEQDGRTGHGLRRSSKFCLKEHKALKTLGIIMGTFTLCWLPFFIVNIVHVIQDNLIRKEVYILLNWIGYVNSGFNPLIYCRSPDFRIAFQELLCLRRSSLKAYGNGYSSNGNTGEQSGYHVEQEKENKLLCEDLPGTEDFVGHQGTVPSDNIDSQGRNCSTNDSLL
# Chain of Gonadotropin-releasing hormone receptor (Homo sapiens) (P30968 whole entry, looked up): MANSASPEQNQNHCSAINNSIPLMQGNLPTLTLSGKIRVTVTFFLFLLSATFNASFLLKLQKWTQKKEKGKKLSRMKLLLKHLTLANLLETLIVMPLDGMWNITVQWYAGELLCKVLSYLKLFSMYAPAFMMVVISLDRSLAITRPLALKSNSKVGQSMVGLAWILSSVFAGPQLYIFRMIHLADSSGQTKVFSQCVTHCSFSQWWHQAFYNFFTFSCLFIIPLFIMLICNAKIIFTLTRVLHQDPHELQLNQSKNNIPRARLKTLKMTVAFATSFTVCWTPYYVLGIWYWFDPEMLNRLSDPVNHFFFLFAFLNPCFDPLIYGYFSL
SMILES,Potency [1],Potency [2],Potency [3],Potency [4],Potency [5],Potency [6],Potency [7],Potency [8],Potency [9],Potency [10],Potency [11],Potency [12],Potency [13],Potency [14],Potency [15],Potency [16],Potency [17],Potency [18],Potency [19],Potency [20]
COc1c2ccoc2cc2oc(=O)ccc12,inactive,inactive,inactive,inactive,inactive,inactive,inactive,inactive,inactive,inactive,inactive,inactive,inactive,inactive,inactive,inactive,inactive,inactive,inactive,
CCCCCCCCCCCCOCCO,inactive,27.3 µM (active),inactive,inactive,inactive,20.4 µM (active) and inactive,inactive,inactive,,inactive,inactive,inactive,inactive,inactive,inactive,inactive,inactive,,,
O=c1cc(-c2ccccc2)oc2ccccc12,inactive and 13.6 µM (active),4.86 µM (active) and 2.16 µM (active),inactive,inactive,inactive,inactive,inactive,inactive,,inactive,inactive,inactive,inactive,,inactive,inactive,,inactive,inactive,
Cc1ccc(C=O)cc1,inactive,inactive,inactive,inactive,inactive,inactive,,inactive,inactive,inactive,inactive,,inactive,inactive,inactive,inactive,,inactive,,inactive
CCCCCCOC(=O)C(C)CC (configuration not stated),inactive,inactive,inactive,inactive,inactive,,inactive,inactive,inactive,inactive,inactive,inactive,inactive,inactive,inactive,inactive,inactive,inactive,inactive,inactive
C=C1C[C@]23C[C@@]1(O)CC[C@H]2[C@@]12C=C[C@H](O)[C@@](C)(C(=O)O1)[C@H]2[C@@H]3C(=O)O,inactive,inactive,inactive,inactive,inactive,inactive,inactive,inactive,,inactive,inactive,inactive,inactive,inactive,inactive,inactive,,inactive,inactive,
CC(=O)OC/C=C(\C)CC/C=C(\C)CCC=C(C)C,inactive,inactive,inactive,inactive,inactive,inactive,inactive,inactive,,inactive,inactive,inactive,inactive,,inactive,inactive,inactive,inactive,inactive,
c1ccc2c(c1)-c1cccc3c1c-2cc1ccccc13,inactive,23.8 µM (active) and 21.7 µM (active),inactive,inactive,inactive,inactive,inactive,inactive,,inactive,inactive,inactive,inactive,inactive,,inactive,,inactive,inactive,
CCCCc1ccc(Cl)cc1,inactive,inactive,inactive,inactive,inactive,inactive,,inactive,inactive,inactive,inactive,inactive,inactive,inactive,inactive,inactive,,,inactive,inactive
C=CC(C)(O)CCC=C(C)C (configuration not stated),inactive,inactive,inactive,inactive,inactive,inactive,inactive,inactive,,inactive,inactive,inactive,inactive,inactive,inactive,inactive,,inactive,inactive,
CC(=O)/C=C/C1C(C)=CCCC1(C)C (configuration not stated),inactive,inactive,inactive,inactive,inactive,inactive,inactive,inactive,,inactive,inactive,inactive,inactive,inactive,inactive,inactive,inactive,inactive,,
CC(C)CNCC(C)C,inactive,inactive,inactive,inactive,inactive,inactive,,inactive,inactive,inactive,inactive,inactive,inactive,inactive,inactive,inactive,,inactive,inactive,inactive
OCC(CO)(CBr)CBr,inactive,inactive,inactive,inactive,inactive,inactive,inactive,inactive,,inactive,inactive,inactive,inactive,inactive,inactive,inactive,,inactive,inactive,
O=C(O)C1CCC(C(=O)O)CC1 (configuration not stated),inactive,inactive,inactive,inactive,inactive,inactive,inactive,inactive,inactive,inactive,inactive,inactive,inactive,inactive,inactive,inactive,inactive,inactive,,
CN1Cc2c(N)cccc2C(c2ccccc2)C1 (configuration not stated),inactive,inactive,inactive,inactive,inactive,inactive,inactive,inactive,,14.9 µM (active),inactive,inactive,inactive,inactive,inactive,inactive,inactive,inactive,,
COc1c(Cl)ccc(Cl)c1C(=O)O,inactive,inactive,inactive,inactive,inactive,inactive,inactive,inactive,,inactive,inactive,inactive,inactive,inactive,,inactive,inactive,inactive,inactive,
Nc1ccc(Cl)c(N)c1,inactive,inactive,inactive,inactive,inactive,inactive,inactive,inactive,,inactive,inactive,inactive,inactive,inactive,inactive,inactive,inactive,inactive,inactive,
